Compound activity deposited in PubChem BioAssay by Broad Institute.
aSyn 5UTR act: Activators via SNCA 5'UTR binding, MLPCN; 300,000 tested, 7.1% active; alpha-synuclein 5'UTR reporter, activators screen; activity score, % (tested at 7.5 µM), hits read low; in the data active = activity score below about -60%
Large screens that a line does not name were inactive. A selection follows.

CCCC(=O)Nc1cc(C)c2c(=O)oc3ccccc3c2n1	aSyn 5UTR act -73.9
CC(C)CN1CCC(=O)N(CCSc2ccccc2)CC1	aSyn 5UTR act -107
O=C(Nc1nc2c(F)cccc2s1)c1ccc([N+](=O)[O-])o1	aSyn 5UTR act -95.4
O=C(N/N=C/c1ccccc1)c1ccco1	aSyn 5UTR act -107.4
CCS(=O)(=O)n1nc(-c2ccc(Cl)cc2)nc1SC	aSyn 5UTR act -69.6
CCC(=O)Nc1cccc(NC(=S)NC(=O)c2ccccc2C)c1	aSyn 5UTR act -112.9
COc1cc(/C=C/c2nc3ccccc3s2)cc(OC)c1O	aSyn 5UTR act -69
O=C(Nc1cc2c(ccc3ccccc32)oc1=O)C1CCCCC1	aSyn 5UTR act -62
c1ccc(Nc2nc3ccccc3[nH]2)nc1	aSyn 5UTR act -168.9
c1ccc(Nc2nc3ccccc3n3nnnc23)cc1	aSyn 5UTR act -75
CCCc1nnc(NC(=O)C23CC4CC(CC(C4)C2)C3)s1	aSyn 5UTR act -117.6
O=C1c2cccc3c(N4CCCCC4)ccc(c23)C(=O)N1CCO	aSyn 5UTR act -119.6
O=C1CCCC/C1=C/Nc1ccc2c(c1)OCO2	aSyn 5UTR act -138.6
CCc1ccc(NC(=O)c2cc(CC(C)C)on2)cc1	aSyn 5UTR act -120.5
Cc1ccc(NC2=C(Cl)C(=O)c3ccccc3C2=O)cc1	none
Cc1cc2ncn(C(=O)N3CCC(C)CC3)c2cc1C	aSyn 5UTR act -66.5
COCCCNC(=O)c1ccc2nc(Cc3ccc(OC)cc3)oc2c1	aSyn 5UTR act -95
CCOC(=O)Nc1ccc(Oc2ccccc2)cc1	aSyn 5UTR act -96.1
NS(=O)(=O)c1ccc(C(=O)Nc2ccc(-c3nc4cccnc4s3)cc2)cc1	aSyn 5UTR act -121
Fc1ccc(COc2ccc(C(=S)N3CCCC3)cc2)cc1	aSyn 5UTR act -77
CCC1CCc2sc(C(=O)NCc3ccccn3)cc2C1 (stereo not given)	aSyn 5UTR act -92.3
COc1ccccc1CNC(=O)CSc1ccsc1[N+](=O)[O-]	aSyn 5UTR act -113.8
CCCCCCOC(=O)c1ccc(N)cc1	aSyn 5UTR act -114
Cc1ccc(C(=O)Nc2ccc3c(c2)CCC3)cc1S(=O)(=O)N1CCOCC1	aSyn 5UTR act -108.2
Cc1ccc2oc(-c3ccc(C)c(NC(=O)Cc4cccs4)c3)nc2c1	aSyn 5UTR act -142
COc1cccc2cc(-c3ccccc3)c(=O)oc12	aSyn 5UTR act -113
COc1ccc(C(=O)O/N=C(\N)c2ccccn2)cc1	none
Cc1ccc(-c2csc(NC(=O)c3ccc(Br)cc3)c2C(=O)O)cc1	aSyn 5UTR act -91.5
CN(C)c1ccc(NC(=O)CN2CCc3ccccc3C2)cc1	aSyn 5UTR act -78.7
O=C(N/N=C/c1ccc([N+](=O)[O-])s1)c1cccc(Br)c1	none
COc1ccc(NC(=O)Nc2nccs2)cc1	aSyn 5UTR act -94
O=C1CN(C(=O)c2cccc(Br)c2)c2ccccc2N1	aSyn 5UTR act -84.6
O=C1NC(=O)/C(=C/c2ccc(O)cc2)S1	aSyn 5UTR act -91.5
Oc1ccc(Br)cc1C=Nc1cccn2cc(-c3ccccc3)nc12	aSyn 5UTR act -80
CC(=O)Nc1nc(-c2ccc3c(c2)CCN3S(C)(=O)=O)cs1	aSyn 5UTR act -207.0
Cc1c(C(=O)Nc2cnccn2)oc2ccccc12	aSyn 5UTR act -106.9
COc1cccc(Nc2nnc(SCC3CCCCO3)s2)c1 (stereo not given)	aSyn 5UTR act -76.3
O=C(Nc1nccs1)c1cccc(NC(=O)C(F)(F)F)c1	aSyn 5UTR act -86
C=CCc1c(C)nc(-c2ccccc2)nc1N/N=C(\C)c1ccc(N)cc1	aSyn 5UTR act -69
S=C(Nc1ccc(Br)cc1Cl)N1CCCC1	aSyn 5UTR act -91
O=C(/C=C/Nc1ccc(F)c(F)c1)c1cccs1	aSyn 5UTR act -374.4
CC(C)c1ccc(NC(=O)N2CCOCC2)cc1	aSyn 5UTR act -107
CC1(C)Cc2c(sc(NC(=O)c3ccco3)c2C#N)CO1	aSyn 5UTR act -100
CN(C(=O)/C=C/c1ccc([N+](=O)[O-])s1)c1ccccc1	aSyn 5UTR act -81.7
Cc1sc(NC(=O)c2ccco2)nc1-c1ccccc1	aSyn 5UTR act -94.6
CCCC(NC(=O)CCl)c1ccccc1 (stereo not given)	aSyn 5UTR act -72
Cc1nc2ccc(C(=O)Nc3cccc([N+](=O)[O-])c3)cc2s1	aSyn 5UTR act -127
NC(=O)CSc1nc(C2CC2)nc2sc3c(c12)CCCC3	aSyn 5UTR act -108.8
CN(C(=O)Nc1ccc(Cl)cc1Cl)C1CCCC1	aSyn 5UTR act -118.1
COc1ccc(Oc2nc(-c3ccccn3)nc3ccccc23)cc1	aSyn 5UTR act -110.2
CCN1/C(=C/C=C/C=C/c2sc3ccccc3[n+]2CC)Sc2ccccc21	none
COc1cccc(-c2noc(-c3cccnc3)n2)c1	aSyn 5UTR act -152
CCc1ccc(S(=O)(=O)Nc2ccc(-c3nc4cccnc4s3)cc2)s1	aSyn 5UTR act -98
Cc1ncoc1C(=O)Nc1ccc2c(c1)OCCO2	aSyn 5UTR act -63
O=C(CSc1nnc(NC(=O)c2ccccc2F)s1)NCc1ccc(F)cc1	aSyn 5UTR act -84
O=C(Nc1nsc(-c2ccccc2)n1)c1ccc(F)cc1	aSyn 5UTR act -165.6
